# High-throughput results: PubChem, National Center for Advancing Translational Sciences (NCATS)
# NS1 function inh = inhibitors of influenza NS1 protein function; Potency, µM (top dose mostly 46.1 µM); 0.4% of 270,000 active; calls by dose curve; also: actives are rising curves; nearly all actives have a fitted effect of over 50% in size
#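 Growth recovery, yeast-based: influenza A NS1 expressed in S. cerevisiae causes slow growth, and suppressors are detected by OD600. The parent strain without NS1 is used as positive control.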
# Shiga toxin inh = Shiga toxin inhibition; Vero cells, Shiga toxin protein synthesis inhibition reporter; inhibition, % at 38.7 µM; 9.2% of 290,000 active; in the data active = inhibition mostly above about 28%, no sharp cut-off; inactive = mostly below about 43%
# CHX counter = counter-screen hit for Shiga toxin inhibitors, cycloheximide | 12% of 300,000 active | max response, % | cell reporter, cycloheximide protein synthesis inhibition counterscreen | AID 2314; in the data active = max response mostly above about 13%, no sharp cut-off; inactive = mostly below about 14%; also: read at 38.3 µM for the half of the compounds with a filed dose
# AmpC no deterg = AmpC beta-lactamase inhibition without detergent. P00811. AmpC nitrocefin hydrolysis, absorbance 480 nm, 0.0001% Triton. Potency, µM (highest dose often 57.1 µM), actives largely listed as inhibitors. 0.52% of 330,000 active; also: nearly all actives have a fitted effect of over 20% in size
# Target sequence (P00811 whole entry, looked up): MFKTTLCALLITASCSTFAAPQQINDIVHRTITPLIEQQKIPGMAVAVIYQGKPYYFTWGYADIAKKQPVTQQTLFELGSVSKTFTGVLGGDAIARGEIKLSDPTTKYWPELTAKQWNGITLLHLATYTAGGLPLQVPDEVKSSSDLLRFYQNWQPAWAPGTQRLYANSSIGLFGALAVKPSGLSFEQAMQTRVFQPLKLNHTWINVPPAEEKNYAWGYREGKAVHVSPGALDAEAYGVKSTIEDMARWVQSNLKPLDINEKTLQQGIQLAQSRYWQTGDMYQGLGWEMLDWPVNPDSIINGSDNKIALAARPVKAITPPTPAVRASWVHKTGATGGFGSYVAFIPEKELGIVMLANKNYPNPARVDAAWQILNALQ
#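 AmpC (5.3 nM in the dispensed reagent) in 20 mM phosphate pH 7.0 with 0.01% (detergent screen) or 0.0001% Triton X-100 was preincubated with compounds for 15 min at room temperature. Nitrocefin was then added from an 800 uM solution, and hydrolysis was followed at 480 nm.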
# AmpC inh detg = inhibitors of E. coli AmpC beta-lactamase with detergent; Potency, µM (highest dose often 114 µM), hits mostly inhibitors; AmpC hydrolysis of nitrocefin, absorbance 480 nm, 0.01% Triton; AID 485294; 0.041% of 370,000 active; also: nearly all actives have a fitted effect of over 25% in size
#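 AmpC (5.3 nM in the dispensed reagent) in 20 mM phosphate pH 7.0 with 0.01% (detergent screen) or 0.0001% Triton X-100 was preincubated with compounds for 15 min at room temperature. Nitrocefin was then added from an 800 uM solution, and hydrolysis was followed at 480 nm.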
# Numbers stand for hits; – = inactive; ? = inconclusive; · = no result shown; [ ] = remark or other dose. Shown is part of a subset that was picked to be rich in hits. Unless noted, calls follow the shape of the dose curve; as a rule, active = well fitted curve in the direction sought with a large enough effect; inconclusive = small, poorly fitted or top-dose-only effect, or another doubt; inactive = no such curve, though single readings can be large; an effect the other way counts as inactive or inconclusive.
SMILES,NS1 function inh,Shiga toxin inh,CHX counter,AmpC no deterg,AmpC inh detg
Cn1cc(S(=O)(=O)N2CCCC2)cc1C(=O)NCCc1ccccc1,–,–,11,–,?
Cc1nnc(N/N=C/c2ccc(Br)cc2)n1N,–,·,10.0,–,?
O=C(OCc1ccco1)c1ccc2c(c1)N(Cc1ccc([N+](=O)[O-])cc1)C(=O)c1ccccc1S2,·,·,·,·,–
O=C(COc1ccccc1)Nc1ccccc1Cl,·,107.6,40.6,–,?
COc1ccc(NC(=O)c2cc3c(s2)-c2c(C)cccc2OC3)cc1Cl,·,·,·,·,–
Nc1nc(CCl)nc(Nc2ccc3ccccc3c2)n1,–,90.2,73.6,–,–
O=[N+]([O-])c1ccc(/C=N/Nc2ncc(-c3ccccc3)cn2)cc1,–,–,–,–,–
COc1cccc(C2N=C(c3ccccc3C)NO2)c1OC (stereo not drawn),–,51.2,27.2,–,–
CC(C)c1ccc(NC(=O)C2CCC(CNS(=O)(=O)c3ccc4c(c3)CCCC(=O)N4)CC2)cc1 (stereo not drawn),·,·,·,·,–
CN(C)S(=O)(=O)c1cccc(NC(=O)c2c[nH]c3ccccc23)c1,–,63.8,16.3,–,–
CCOc1cc(N2CCOCC2)c(OCC)cc1NC(=O)c1cnccn1,·,·,·,–,·
CN(C)C(=O)COc1ccc2cc(-c3ccccc3)c(=O)oc2c1,–,54,25,–,–
O=C(N/N=C/c1ccc([N+](=O)[O-])s1)C(O)c1ccccc1 (stereo not drawn),–,–,16,–,–
S=c1nc(-c2nc(=S)[nH]c3c2CCCCCCCCCC3)c2c([nH]1)CCCCCCCCCC2,–,·,·,·,·
Cc1cc(-c2ccccc2)nc(N/N=C/c2ccco2)n1,–,85.1,35.7,–,–
Cn1c(C2CCCCC2)nc2ccccc21,–,–,16,–,–
O=C(COc1ccc(Cl)cc1)NCC(c1ccco1)S(=O)(=O)c1ccccc1 (stereo not drawn),·,·,·,·,–
O=C(NC(=S)Nc1ccc(NC(=O)c2ccccc2)cc1)c1ccc(F)cc1,–,–,–,–,–
COc1cccc(/C=N/Nc2nc3ccccc3[nH]2)c1OC,–,114.3,52.0,–,–
O=C(NCc1ccccc1F)c1ccc(S(=O)(=O)N2CCCCCC2)cc1,·,·,·,–,–
O=C(CSCc1ccc(Cl)cc1)Nc1ccc2c(c1)OCCO2,–,96,–,11µM,–
COc1cc(C(=O)Cc2nc3ccccc3n2C)cc(OC)c1OC,–,–,–,–,–
S=C(NCCc1ccccn1)Nc1cccc(Cl)c1,–,–,–,–,–
COC(=O)c1c(NC(=O)c2ccco2)sc2c1CCN(C(C)C)C2,–,–,–,–,?
O=C(Nc1ccc2oc(-c3ccccc3)nc2c1)c1cccnc1,–,54,39,–,–
SMILES,NS1 function inh,Shiga toxin inh,CHX counter,AmpC no deterg,AmpC inh detg
CCN1C(=O)N(CC)C(=O)C2(Cc3ccccc3N3CCN(c4ccccc4)CC32)C1=O (stereo not drawn),–,70,36,–,–
CCOC(=O)CSc1nc2cc(OC)ccc2cc1C#N,–,116,22,–,–
C=CCn1c(COc2ccccc2OC)nc2ccccc21,–,–,8.4,–,?
COc1ccc2oc(=N)c(C(=O)Nc3ccc(C)cc3)cc2c1,–,–,–,–,–
CCN(CC(=O)Nc1c(F)cccc1F)C(=O)c1ccc(OCc2c(C)noc2C)cc1,·,·,·,–,?
CCOc1ccc2nc(SCC(=O)NCC3CCCO3)sc2c1 (stereo not drawn),·,·,·,–,·
Cc1ccc(-c2csc(N/N=C/C=C/c3ccccc3)n2)cc1,?,–,16,–,–
O=C(c1ccccn1)N1CCCC(N2CCN(c3cccc(C(F)(F)F)c3)CC2)C1 (stereo not drawn),–,41.3,19.9,–,–
O=C(O)c1nn(CCOc2ccc(Cl)cc2Cl)c(=O)c2ccccc12,–,–,–,–,–
CCCc1ccc(OC(=O)CSc2nnc(-c3cccs3)o2)cc1,·,·,·,·,–
O=C(CSc1n[nH]c(=O)n1C1CC1)NCc1ccccc1,–,–,–,–,–
O=S(=O)(c1ccccc1Br)N(Cc1ccccc1)CC(O)COCc1ccccc1 (stereo not drawn),·,·,·,–,·
CCOC(=O)c1c(C)nc(C)c2c(=O)oc3ccccc3c12,·,93,33,–,–
Cc1cccc(NC(=O)NNC(=O)CCc2ccccc2)c1,–,–,–,–,?
COc1ccc(S(=O)(=O)Nc2ccc(S(=O)(=O)Nc3cc(C)nc(C)n3)cc2)cc1OC,–,–,–,–,–
O=C(COc1ccccc1)NC1CCCCCCC1,–,44,28,–,–
Cc1ccc(OCCCCn2ccnc2)c([N+](=O)[O-])c1,–,–,21.0,–,–
CCN(CC)S(=O)(=O)c1cccc(C(=O)Oc2cccc(NC(=O)c3cccs3)c2)c1,?,–,24.6,–,?
Nc1nc(CSc2ncn(-c3ccccc3)n2)cs1,–,92,38,–,–
Brc1ccc(C2Nc3cccc4cccc(c34)N2)s1,–,–,–,–,–
CC(C)(C)c1nc(NC(=O)Nc2ccccc2)sc1Br,–,71,46,–[2.29 µM],–
CC(=O)N1CCCc2cc(S(=O)(=O)N(C)CC(=O)Nc3cccc(Cl)c3C)ccc21,·,·,·,·,–
CC(C)(C)C1CCc2c(sc(NC(=O)c3ccncc3)c2C(N)=O)C1 (stereo not drawn),–,–,15.5,–,–
CCOC(=O)c1cccc(C(=O)OCC)n1,–,–,–,–,–
COc1ccc2cc(/C(C)=N/NC(=S)Nc3cc(S(=O)(=O)N4CCOCC4)ccc3N3CCOCC3)ccc2c1,–,–,21,–,–
SMILES,NS1 function inh,Shiga toxin inh,CHX counter,AmpC no deterg,AmpC inh detg
C/C(=N\Nc1cccc(C(F)(F)F)c1)c1ccc(O)cc1,·,50.5,–,–,–
O=C(O)C=C1CCN(c2ncc(C(F)(F)F)cc2Cl)CC1,–,–,26,–,–
CCCCOc1ccc(C(=O)N=c2sccn2C)cc1OC,–,65,44,–,–
COc1ccc(CCNC(=O)COC(=O)c2ccc(C)s2)cc1,·,·,·,–,–
O=C(Cc1ccccc1)N1CCC(c2ccccc2)C1 (stereo not drawn),–,79.8,27.9,–,–
COc1ccc(CCn2c3c(c(=O)[nH]c2=O)C(NC(=O)c2ccccc2OC)(C(F)(F)F)C(=O)N3)cc1OC (stereo not drawn),·,·,·,·,–
CCCCNC(=S)N(C)/N=C/c1ccc(OCc2ccc(C(=O)OC)cc2)c(OC)c1,–,–,–,–,–
CCN(CC)C(=O)c1cc2c(=O)c3cc(F)ccc3oc2nc1C,–,64,39,–,–
O=C(C1CC(c2ccc(F)cc2)=NO1)N1CCN(c2ccccc2)CC1 (stereo not drawn),–,–,–,–,?
COc1cccc(/C=N/Nc2ncnc3scc(-c4ccccc4)c23)c1O,–,–,–,–,–
Cc1ccc(C2=NN(C(=O)CSc3nc4ncc(Cl)cc4[nH]3)C(c3ccco3)C2)cc1 (stereo not drawn),·,–,14.4,10µM,?
COc1ccc(-c2csc(N(CC3CCCO3)C(=O)c3cccs3)n2)cc1 (stereo not drawn),–,–,–,–,–
Cc1nn(C)c(Cl)c1/C=N/OC(=O)c1ccccc1,–,–,16,–,–
O=C1C(Cl)=C(NCc2cccnc2)C(=O)c2ccccc21,–,45,22,–,–
CN(C)/C=C/C(=O)c1ccc(Cl)s1,–,–,16.0,?,–
COC(=O)CN(C)C(=O)c1ccc(OC2CCN(S(=O)(=O)N(C)C)CC2)cc1,–,33.4,21.1,–,–
